Results published in PubChem BioAssay (NCATS).
Records with an inconclusive call do not appear. Unmarked numbers belong to inactive results. Calls of active or inactive are those of the source. Calls come from the whole dose curve; as a rule, active = well fitted cell-killing curve with a large enough effect; inconclusive = small, poorly fitted or top-dose-only effect, or effect the other way; inactive = no such curve, though single readings can be large or run the other way.

Experiment: Quantitative High-Throughput drug screen in 47 multiple myeloma cell lines against the NCATS MIPE library collection: ARP1_JJKsccF8 cell viability assay (AID 1918928; note: nearly all actives have a fitted effect of over 40% in size)
Conditions: ARP1 myeloma cells viability, CellTiter-Glo ATP, 48 h; series mostly up to 45.8 µM; viability: at the top concentration
Method in brief: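 Viability screen: myeloma cells (500/well) incubated 48 h at 37 °C, humidified 5% CO2, with pinned library compounds; CellTiter-Glo added, luminescence read; DMSO wells set 100%, medium-only wells 0%.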
Potency is the fitted concentration of half-maximal effect.

| Structure (SMILES) | Potency | viability [%] |
| --- | --- | --- |
| COc1ccc(C(=O)CC(=O)c2ccc(C(C)(C)C)cc2)cc1 | 10.5 µM (active) |  |
| CCN1CCCC1CNC(=O)c1cc(S(N)(=O)=O)ccc1OC (stereo unspecified) |  | 108 |
| Oc1c(Cl)cc(Cl)c2cccnc12 | 26.4 µM (active) |  |
| COc1cc2ncnc(Nc3cccc(Cl)c3)c2cc1OC | 26.4 µM (active) |  |
| Cc1oc(=O)oc1CN1CCN(c2cc3c(cc2F)c(=O)c(C(=O)O)c2n3C(C)S2)CC1 (stereo unspecified) | 14.8 µM (active) |  |
| O=c1cc(O)c(Cl)c[nH]1 |  | 84.6 |
| CCc1c2c(nc3ccc(OC(=O)N4CCC(N5CCCCC5)CC4)cc13)-c1cc3c(c(=O)n1C2)COC(=O)[C@]3(O)CC | 0.743 µM (active) |  |
| O=C(O)C1CCCN(CCC=C(c2ccccc2)c2ccccc2)C1 (stereo unspecified) |  | 113 |
| COc1ccc2cc3[n+](cc2c1OC)CCc1cc2c(cc1-3)OCO2 | 6.62 µM (active) |  |
| CN(C)CCc1c[nH]c2ccc(C[C@H]3COC(=O)N3)cc12 |  | 107 |
| COC(=O)Nc1nc2ccc(Sc3ccccc3)cc2[nH]1 | 1.18 µM (active) |  |
| CC(C)(C)NC(=O)[C@H]1CC[C@H]2[C@@H]3CC[C@H]4NC(=O)C=C[C@]4(C)[C@H]3CC[C@]12C |  | 107 |
| CO[C@@]12[C@H](COC(N)=O)C3=C(C(=O)C(C)=C(N)C3=O)N1C[C@@H]1N[C@@H]12 | 26.4 µM (active) |  |
| CNC1CCCN(c2c(F)cc3c(=O)c(C(=O)O)cn(C4CC4)c3c2OC)C1 (stereo unspecified) |  | 75.6 |
| Nc1nc(N)c2nc(CNc3ccc(C(=O)NC(CCC(=O)O)C(=O)O)cc3)cnc2n1 (stereo unspecified) | 0.0372 µM (active) |  |
| CC[C@H](NC(C)C)[C@H](O)c1ccc(O)c2[nH]c(=O)ccc12 |  | 103 |
| O=C(O)CSCC(=O)NC1CCSC1=O (stereo unspecified) |  | 117 |
| COc1ccc(-c2ccc3cc(C(=O)O)ccc3c2)cc1C12CC3CC(CC(C3)C1)C2 |  | 106 |

| Structure (SMILES) | Potency | viability [%] |
| --- | --- | --- |
| Cn1nnc2c(C(N)=O)ncn2c1=O |  | 113 |
| N[C@@H](C(=O)N[C@@H]1C(=O)N2C(C(=O)O)=C(Cl)CS[C@H]12)c1ccccc1 |  | 111 |
| CCC(=O)O[C@]1(C(=O)SCF)[C@H](C)C[C@H]2[C@@H]3C[C@H](F)C4=CC(=O)C=C[C@]4(C)[C@@]3(F)[C@@H](O)C[C@@]21C |  | 49.8 |
| Nc1ccc(S(=O)(=O)Nc2ccccn2)cc1 |  | 117 |
| Nc1[nH]c(=O)ncc1F |  | 101 |
| CN1CCN(c2c(F)cc3c(=O)c(C(=O)O)cn4c3c2OCN4C)CC1 |  | 103 |
| CN(Cc1cc(Br)cc(Br)c1N)C1CCCCC1 |  | 81.9 |
| Cc1cccc(N(C)C(=S)Oc2ccc3ccccc3c2)c1 |  | 85.5 |
| OC(Cn1cncn1)(Cn1cncn1)c1ccc(F)cc1F |  | 78.4 |
| CC[C@H](C)C(=O)O[C@H]1C[C@@H](C)C=C2C=C[C@H](C)[C@H](CC[C@@H]3C[C@@H](O)CC(=O)O3)[C@H]21 | 23.5 µM (active) |  |
| COc1cc([C@@H]2c3cc4c(cc3[C@H](O)[C@H]3COC(=O)[C@H]23)OCO4)cc(OC)c1OC |  | 5.49 |
| Cc1noc(NS(=O)(=O)c2ccc(N)cc2)c1C |  | 103 |
| O=NN(CCCl)C(=O)NC1CCCCC1 |  | 96.4 |
| COc1c(N2CCNC(C)C2)c(F)cc2c(=O)c(C(=O)O)cn(C3CC3)c12 (stereo unspecified) |  | 119 |
| COc1cc(NS(=O)(=O)c2ccc(N)cc2)nc(OC)n1 |  | 106 |
| CN(C)c1ccc(C(=C2C=CC(=[N+](C)C)C=C2)c2ccc(N(C)C)cc2)cc1 | 0.166 µM (active) |  |
| CCOCC(O)COc1ccc(NC(=O)CC[S+](C)C)cc1 (stereo unspecified) |  | 111 |
| N=C(N)c1ccc(OCCCCCOc2ccc(C(=N)N)cc2)cc1 | 16.6 µM (active) |  |
